From PubChem
An excerpt weighted towards active compounds, which were near 6.7% of everything screened.
Pf Dd2 inh: P. falciparum Dd2 growth inhibition. SYBR Green, 72 h; active compounds read low. activity change, % at 10 µM. hit rate 2.3% among 94,000. AID 1159554; in the data active means activity change below about -80%; inconclusive means no clear call, values can overlap the other calls
T cruzi growth-1: T. cruzi proliferation inhibition; T. cruzi beta-gal in NIH3T3, GalScreen luminescence, 90 h; inhibition, % at 8.34 µM; hit rate 5.9% among 77,000; AID 624255;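 active means mean inhibition above about 93%, with at least 55% of replicates each passing it, limit read from the data, passing the limit was not always enough; inconclusive means only one of those two conditions holds; inactive means neither condition holds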
C diff growth: blocks growth of Clostridium difficile; Clostridium difficile clinical isolate growth, OD600, 24 h; active compounds read low; growth activity, negative = inhibition, % at 16 µg/mL (by protocol); hit rate 0.25% among 86,000; AID 1259249;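 active means mean growth activity at or below -80% and every replicate also at or below -80%; inconclusive means mean at or below -80% but some replicate above -80%; inactive means mean growth activity above -80%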
T cruzi growth-2: inhibitors of T. cruzi proliferation; T. cruzi beta-gal in NIH3T3, GalScreen luminescence, 90 h; hit rate 72% among 5,600; inhibition, % at 8.35 µM; shares compounds with T cruzi growth-1; AID 651739;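 active means mean replicate inhibition above about 95% and at least 55% of replicates individually reaching it, limit read from the data; inconclusive means only one of the two criteria is met; inactive means neither criterion is met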
T cruzi growth-3: inhibitors of T. cruzi proliferation; shares compounds with T cruzi growth-1; T. cruzi beta-gal in NIH3T3, GalScreen luminescence, 90 h; inhibition, % at 2.09 µM; hit rate 21% among 5,600; AID 651740;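 active means mean inhibition above about 95%, with at least 55% of replicates also reaching it, limit read from the data; inconclusive means meets just one of the two conditions; inactive means meets neither condition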
NIH3T3 tox: kills mouse NIH/3T3 fibroblasts | shares compounds with T cruzi growth-1 | NIH/3T3 viability, CellTiter-Glo ATP luminescence, 90 h | cytotoxicity (signal decrease), % at 8.35 µM | hit rate 14% among 5,600;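 active means mean signal decrease across replicates above about 35% based on untreated-well scatter, with enough replicates individually passing, limit read from the data; inconclusive means no rule stated though some were filed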
3T3 cytotox 2: kills mouse NIH/3T3 fibroblasts. NIH/3T3 viability, CellTiter-Glo ATP luminescence, 90 h. inhibition, % at 24.9 µM. hit rate 56% among 5,600. shares compounds with T cruzi growth-1;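 active means mean loss of cell viability signal at or above a set limit, and enough replicates individually reaching it; inconclusive means meets only the mean limit or only the replicate share; inactive means meets neither condition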
Hits are given with their value; i = inactive; ? = inconclusive; nt = no result shown.

SMILES	Pf Dd2 inh	T cruzi growth-1	C diff growth	T cruzi growth-2	T cruzi growth-3	NIH3T3 tox	3T3 cytotox 2
OC[C@@H]1Nc2ccc(-c3ccccc3)cc2[C@H]2[C@@H]1CCN2Cc1ccc(F)cc1	i	105	i	104	111	i	103
C[C@@H]1CN([C@H](C)CO)C(=O)c2cc(NC(=O)C3CCCCC3)ccc2O[C@@H]1CN(C)Cc1ccc(Cl)c(Cl)c1	i	i	i	nt	nt	nt	nt
C[C@@H]1CN([C@@H](C)CO)C(=O)c2cc(/C=C/c3ccccc3)cnc2O[C@H]1CN(C)Cc1ccccc1	i	133	i	107	109	i	104
CC(C)CC#Cc1ccc2c(c1)O[C@@H](CN(C)C(=O)C1CCC1)[C@@H](C)CN([C@@H](C)CO)S2(=O)=O	i	105.0	i	103.8	i	i	96.1
C[C@@H](O)C#Cc1cnc2c(c1)C(=O)N([C@@H](C)CO)C[C@H](C)[C@@H](CN(C)C(=O)Nc1ccc(F)cc1)O2	i	i	nt	nt	nt	nt	nt
COCC(=O)Nc1ccc2c(c1)C(=O)N(C)C[C@H](OC)[C@H](C)CN(C(=O)c1ccccc1)[C@@H](C)CO2	i	i	nt	nt	nt	nt	nt
COc1ccc(S(=O)(=O)Nc2ccc3c(c2)C(=O)N([C@H](C)CO)C[C@@H](C)[C@H](CN(C)C(=O)NC2CCCCC2)OCCCC[C@H](C)O3)cc1	i	nt	i	nt	nt	nt	nt
O=C(C[C@H]1C[C@@H]2c3cc(NS(=O)(=O)c4ccc(F)cc4)ccc3O[C@@H]2[C@@H](CO)O1)N1CCOCC1	i	i	i	nt	nt	nt	nt
COc1ccc(-c2ccc3c(c2)O[C@@H](CN(C)C(C)=O)[C@@H](C)CN([C@@H](C)CO)S3(=O)=O)cc1	i	i	i	nt	nt	nt	nt
CN(C)C(=O)c1ccc(-c2ccc([C@H]3[C@@H](CO)N4CCCCN(S(C)(=O)=O)C[C@@H]34)cc2)cc1	i	98	i	i	i	i	i
C[C@H]1CCCCO[C@H](CN(C)Cc2ccc(C(F)(F)F)cc2)[C@@H](C)CN([C@@H](C)CO)C(=O)c2cc(NC(=O)Nc3cccc4ccccc34)ccc2O1	i	?	i	97	109	i	i
Cc1cccc(S(=O)(=O)N[C@H]2CC[C@@H](CCn3cc(-c4ccccn4)nn3)O[C@H]2CO)c1	i	i	i	nt	nt	nt	nt
C[C@@H]1CN([C@@H](C)CO)C(=O)Cc2cc(NC(=O)Nc3ccc(F)cc3)ccc2O[C@@H]1CN(C)S(=O)(=O)c1ccc(Cl)cc1	i	i	i	nt	nt	nt	nt
C[C@H]1CCCCO[C@H](CN(C)Cc2ccc(Cl)c(Cl)c2)[C@@H](C)CN([C@@H](C)CO)C(=O)c2cc(NC(=O)Nc3ccc(F)cc3)ccc2O1	i	102	nt	95	112	i	i
N#C[C@H]1[C@@H](c2ccc(C#CC3CC3)cc2)[C@H](CO)N1S(=O)(=O)c1ccccc1	-85	101	i	98	113	?	53
O=C(C[C@H]1C[C@@H]2c3cc(NC(=O)Nc4ccccc4F)ccc3O[C@@H]2[C@H](CO)O1)NCc1ccccn1	i	109	i	i	i	i	i
CS(=O)(=O)N1CCCCN2[C@@H](CO)[C@H](c3ccc(C4=CCCC4)cc3)[C@@H]2C1	i	?	i	i	i	i	i
CC(=O)N(C)C[C@@H]1Oc2cc(C#CCC(C)C)ccc2S(=O)(=O)N([C@H](C)CO)C[C@H]1C	i	i	i	nt	nt	nt	nt
COc1ccc(CN(C)C[C@H]2Oc3ccc(NS(=O)(=O)c4ccc(C)cc4)cc3CC(=O)N([C@@H](C)CO)C[C@@H]2C)cc1	i	104	i	110	i	i	i
CC(=O)N(C)C[C@@H]1[C@@H](c2ccc(-c3ccccc3)cc2)[C@H](CO)N1C(=O)C1CC1	i	i	i	nt	nt	nt	nt
COc1ccc(NC(=O)Nc2ccc3c(c2)C(=O)N([C@H](C)CO)C[C@H](C)[C@@H](CN(C)CC2CC2)OCCCC[C@@H](C)O3)cc1	i	i	i	nt	nt	nt	nt
C[C@@H]1CN([C@@H](C)CO)C(=O)c2cccc(NS(C)(=O)=O)c2O[C@@H]1CN(C)S(=O)(=O)c1cccs1	i	i	nt	nt	nt	nt	nt
O=C(c1cccnc1)N1CCCCN2[C@H](CO)[C@H](c3ccc(C#Cc4ccccc4)cc3)[C@@H]2C1	i	101	i	110	i	61	43
CO[C@H]1CN(C)C(=O)c2cc(NC(=O)c3nc4ccccc4s3)ccc2OC[C@H](C)N(Cc2ccncc2)C[C@H]1C	nt	i	i	nt	nt	nt	nt
Cc1ccc(S(=O)(=O)N(C)C[C@@H]2OCCCC[C@H](C)Oc3ccc(NC(=O)Nc4ccccc4)cc3C(=O)N([C@H](C)CO)C[C@@H]2C)cc1	?	106	i	106	i	i	i
SMILES	Pf Dd2 inh	T cruzi growth-1	C diff growth	T cruzi growth-2	T cruzi growth-3	NIH3T3 tox	3T3 cytotox 2
CN1c2ccc(-c3cccc(F)c3)cc2[C@@H]2[C@@H](CCN2C(=O)Cc2cccnc2)[C@@H]1CO	i	i	i	nt	nt	nt	nt
C[C@H]1CCCCO[C@H](CN(C)C)[C@@H](C)CN([C@@H](C)CO)C(=O)c2cc(NC(=O)c3ccncc3)ccc2O1	i	i	i	nt	nt	nt	nt
CN1c2ccc(C#Cc3cccnc3)cc2[C@@H]2[C@@H](CCN2C(=O)c2cccc(F)c2)[C@@H]1CO	i	109	i	107	i	i	31
CC(C)NC(=O)N(C)C[C@H]1OCCCC[C@H](C)Oc2ccc(NC(=O)Nc3ccc(F)cc3)cc2C(=O)N([C@H](C)CO)C[C@@H]1C	i	i	i	nt	nt	nt	nt
C[C@@H]1CN([C@@H](C)CO)S(=O)(=O)c2ccc(C#C[C@@H](C)O)cc2O[C@H]1CN(C)Cc1ccc(-c2ccccc2)cc1	i	i	i	nt	nt	nt	nt
COc1cccc(CN2[C@@H](CO)[C@H](c3ccccc3)C23CN(C(=O)C2CC2)C3)c1	i	nt	i	nt	nt	nt	nt
CN(C)CC(=O)Nc1ccc2c(c1)[C@@H]1C[C@@H](CC(=O)N3CCOCC3)O[C@H](CO)[C@@H]1O2	i	i	i	nt	nt	nt	nt
CO[C@@H]1CN(C)C(=O)c2cc(NC(=O)c3cc(C)on3)ccc2OC[C@@H](C)N(S(=O)(=O)c2cccc(C)c2)C[C@H]1C	i	i	nt	nt	nt	nt	nt
C[C@@H]1CN([C@@H](C)CO)C(=O)c2cc(-c3ccc(C#N)cc3)cnc2O[C@H]1CN(C)C(=O)c1cccnc1	i	nt	i	nt	nt	nt	nt
C[C@H]1CN([C@@H](C)CO)C(=O)Cc2cc(NC(=O)Nc3cccc4ccccc34)ccc2O[C@H]1CN(C)C(=O)Nc1ccccc1	i	i	i	nt	nt	nt	nt
C[C@H](CO)N1C[C@H](C)[C@H](CN(C)C(=O)Nc2ccc(C(F)(F)F)cc2)OCCCC[C@H](C)Oc2ccc(NC(=O)Nc3ccc(C(F)(F)F)cc3)cc2C1=O	i	126	i	102	117	i	i
CN1[C@@H]2c3ccc(-c4ccccc4)c(=O)n3C[C@@H]2[C@@H](CO)[C@@H]1C(=O)Nc1ccccc1	i	101	i	i	i	i	i
